# Results published in PMC7862700, “An all-to-all approach to the identification of sequence-specific readers for epigenetic DNA modifications on cytosine”.
# Assays:
# Assay in all cases: DAPPL (digital affinity profiling via proximity ligation, sequencing); 10 mM Tris-HCl pH 7.5, 50 mM NaCl, 1 mM DTT, 4% glycerol, room temperature, 30 min; GST-TFs on glutathione beads, 16-mer random dsDNA library, 0.1% formaldehyde crosslink after washing; high values mean tight binding
# FLI1 = molecular target: T1, FLI1 (Homo sapiens, UniProt Q01543 1-452); conditions: protein: recombinant; tags: N-terminal GST; dsDNA, one strand shown
# T1 sequence: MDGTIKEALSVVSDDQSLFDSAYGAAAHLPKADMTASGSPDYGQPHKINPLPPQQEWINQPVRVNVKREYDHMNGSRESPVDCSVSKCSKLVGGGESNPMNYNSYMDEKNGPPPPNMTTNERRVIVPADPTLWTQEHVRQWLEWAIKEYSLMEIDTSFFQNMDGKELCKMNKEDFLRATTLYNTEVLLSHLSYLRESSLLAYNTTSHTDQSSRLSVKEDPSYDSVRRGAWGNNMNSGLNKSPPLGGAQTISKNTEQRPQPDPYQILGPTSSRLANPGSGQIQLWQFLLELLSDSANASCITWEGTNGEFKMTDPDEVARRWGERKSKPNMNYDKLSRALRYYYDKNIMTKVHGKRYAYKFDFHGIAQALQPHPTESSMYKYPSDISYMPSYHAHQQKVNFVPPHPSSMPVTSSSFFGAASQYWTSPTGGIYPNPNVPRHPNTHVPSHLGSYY
# Procedure, shortened: (§1)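 A tag-only sample was pooled with DNA-barcoded human transcription factors that had been expressed in yeast as GST fusions and captured on glutathione beads. The pools were incubated for 30 min at room temperature with 200 nmole of a random double-stranded 16-mer DNA library in Tris/NaCl/DTT/glycerol buffer, then washed, crosslinked with 0.1% formaldehyde, proximity-ligated (BsaI/T4 ligase, 1 h, 37 °C), PCR-amplified and sequenced on an Illumina NextSeq500. Binding signal is each hexamer's read frequency for a factor divided by its frequency for the tag-only sample.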
# ELK1 = molecular target: T2, ELK1 (Homo sapiens, UniProt P19419 1-428); conditions: protein: recombinant; tags: N-terminal GST; dsDNA, one strand shown
# T2 sequence: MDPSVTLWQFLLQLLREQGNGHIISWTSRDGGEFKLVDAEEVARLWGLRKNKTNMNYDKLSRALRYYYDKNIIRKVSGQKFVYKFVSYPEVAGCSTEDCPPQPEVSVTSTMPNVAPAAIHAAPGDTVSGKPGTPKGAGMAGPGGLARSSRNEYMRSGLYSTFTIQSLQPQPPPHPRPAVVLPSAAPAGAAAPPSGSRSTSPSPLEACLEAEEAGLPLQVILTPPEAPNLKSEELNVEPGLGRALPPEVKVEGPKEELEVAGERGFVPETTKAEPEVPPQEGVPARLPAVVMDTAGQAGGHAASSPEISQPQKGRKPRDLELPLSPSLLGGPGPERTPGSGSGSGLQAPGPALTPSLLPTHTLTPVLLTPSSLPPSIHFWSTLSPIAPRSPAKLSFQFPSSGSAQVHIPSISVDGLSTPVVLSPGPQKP
# Procedure, shortened: as §1
# GABPA = molecular target: T3, GABPA (Homo sapiens, UniProt Q06546 1-454); conditions: protein: recombinant; tags: N-terminal GST; dsDNA, one strand shown
# T3 sequence: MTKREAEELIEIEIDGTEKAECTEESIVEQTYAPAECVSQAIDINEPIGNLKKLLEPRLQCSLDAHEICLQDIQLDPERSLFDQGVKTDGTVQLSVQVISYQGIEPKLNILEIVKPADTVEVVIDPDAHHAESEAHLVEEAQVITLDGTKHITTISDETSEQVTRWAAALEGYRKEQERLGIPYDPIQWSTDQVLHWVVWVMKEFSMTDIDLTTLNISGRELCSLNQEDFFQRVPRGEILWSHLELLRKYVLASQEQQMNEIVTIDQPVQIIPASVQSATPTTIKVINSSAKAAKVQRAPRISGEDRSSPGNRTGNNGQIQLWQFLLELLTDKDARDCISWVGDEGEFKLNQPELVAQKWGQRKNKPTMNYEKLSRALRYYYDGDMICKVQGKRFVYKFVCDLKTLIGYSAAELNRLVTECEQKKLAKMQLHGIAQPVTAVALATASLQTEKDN
# Procedure, shortened: as §1
# ERG = molecular target: T4, ERG (Homo sapiens, UniProt P11308 1-479); conditions: protein: recombinant; tags: N-terminal GST; dsDNA, one strand shown
# T4 sequence: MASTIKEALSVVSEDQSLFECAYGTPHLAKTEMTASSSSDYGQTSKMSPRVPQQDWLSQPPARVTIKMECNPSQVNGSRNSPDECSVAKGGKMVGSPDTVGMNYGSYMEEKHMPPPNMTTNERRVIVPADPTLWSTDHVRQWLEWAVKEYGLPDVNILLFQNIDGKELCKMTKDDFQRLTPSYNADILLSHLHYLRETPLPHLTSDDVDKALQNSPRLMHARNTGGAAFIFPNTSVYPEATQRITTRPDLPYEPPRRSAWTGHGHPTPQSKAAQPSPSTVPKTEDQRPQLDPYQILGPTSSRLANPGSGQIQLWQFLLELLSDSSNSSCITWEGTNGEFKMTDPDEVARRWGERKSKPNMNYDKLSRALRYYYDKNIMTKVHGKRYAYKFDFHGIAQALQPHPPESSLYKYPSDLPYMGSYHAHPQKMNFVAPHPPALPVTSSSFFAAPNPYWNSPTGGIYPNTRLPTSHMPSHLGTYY
# Procedure, shortened: as §1
# ELF1 = ELF1 (Homo sapiens, UniProt P32519 1-619); conditions: protein: recombinant; tags: N-terminal GST; dsDNA, one strand shown
# Procedure, shortened: as §1
# EHF = molecular target: T5, EHF (Homo sapiens, UniProt Q9NZC4 1-300); conditions: protein: recombinant; tags: N-terminal GST; dsDNA, one strand shown
# T5 sequence: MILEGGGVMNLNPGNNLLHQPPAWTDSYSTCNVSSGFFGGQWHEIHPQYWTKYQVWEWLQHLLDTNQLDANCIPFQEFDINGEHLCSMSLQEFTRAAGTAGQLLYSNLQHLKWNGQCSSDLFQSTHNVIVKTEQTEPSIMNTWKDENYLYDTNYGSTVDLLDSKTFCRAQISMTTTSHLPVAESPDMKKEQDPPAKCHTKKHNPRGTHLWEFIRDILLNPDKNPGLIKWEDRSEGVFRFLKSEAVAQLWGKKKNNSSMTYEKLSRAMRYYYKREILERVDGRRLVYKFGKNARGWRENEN
# Procedure, shortened: as §1
# SPI1 = SPI1 (Homo sapiens, UniProt P17947 1-270); conditions: protein: recombinant; tags: N-terminal GST; dsDNA, one strand shown
# Procedure, shortened: as §1
# SPIB = SPIB (Homo sapiens, UniProt Q01892 1-262); conditions: protein: recombinant; tags: N-terminal GST; dsDNA, one strand shown
# Procedure, shortened: as §1
# ELK3 = molecular target: T6, ELK3 (Homo sapiens, UniProt P41970 1-407); conditions: protein: recombinant; tags: N-terminal GST; dsDNA, one strand shown
# T6 sequence: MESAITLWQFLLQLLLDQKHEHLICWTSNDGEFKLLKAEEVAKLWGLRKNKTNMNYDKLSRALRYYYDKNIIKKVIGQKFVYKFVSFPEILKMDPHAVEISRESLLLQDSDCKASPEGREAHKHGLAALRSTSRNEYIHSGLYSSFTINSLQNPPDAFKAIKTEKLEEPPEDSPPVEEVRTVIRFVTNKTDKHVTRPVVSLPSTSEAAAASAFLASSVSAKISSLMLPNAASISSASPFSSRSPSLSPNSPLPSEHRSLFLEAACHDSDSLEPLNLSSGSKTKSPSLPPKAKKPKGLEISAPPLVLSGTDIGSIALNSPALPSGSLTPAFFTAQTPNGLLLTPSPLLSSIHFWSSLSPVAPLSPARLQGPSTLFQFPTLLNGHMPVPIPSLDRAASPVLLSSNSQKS
# Procedure, shortened: as §1
# FEV = molecular target: T7, FEV (Homo sapiens, UniProt Q99581 1-238); conditions: protein: recombinant; tags: N-terminal GST; dsDNA, one strand shown
# T7 sequence: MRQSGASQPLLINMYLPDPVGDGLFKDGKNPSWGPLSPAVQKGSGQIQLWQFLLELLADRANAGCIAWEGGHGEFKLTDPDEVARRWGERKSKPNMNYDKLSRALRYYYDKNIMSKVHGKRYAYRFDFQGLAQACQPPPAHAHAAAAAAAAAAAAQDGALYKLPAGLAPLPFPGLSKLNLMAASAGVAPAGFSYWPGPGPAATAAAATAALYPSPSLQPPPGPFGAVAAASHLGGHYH
# Procedure, shortened: as §1
# ETV5 = ETV5 (Homo sapiens, UniProt P41161 1-510); conditions: protein: recombinant; tags: N-terminal GST; dsDNA, one strand shown
# Procedure, shortened: as §1
# HSF1 = HSF1 (Homo sapiens, UniProt Q00613 1-529); conditions: protein: recombinant; tags: N-terminal GST; chain copies: 3; dsDNA, one strand shown
# Procedure, shortened: as §1
# SPIC = molecular target: T8, SPIC (Homo sapiens, UniProt Q8N5J4 1-248); conditions: protein: recombinant; tags: N-terminal GST; dsDNA, one strand shown
# T8 sequence: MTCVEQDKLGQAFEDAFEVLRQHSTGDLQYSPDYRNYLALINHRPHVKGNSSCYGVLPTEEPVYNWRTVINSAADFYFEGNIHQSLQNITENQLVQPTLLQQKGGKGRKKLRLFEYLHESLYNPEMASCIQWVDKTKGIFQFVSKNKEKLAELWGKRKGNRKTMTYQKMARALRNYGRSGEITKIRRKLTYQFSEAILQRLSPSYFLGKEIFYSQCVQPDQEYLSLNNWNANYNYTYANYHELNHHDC
# Procedure, shortened: as §1
# ELF4 = ELF4 (Homo sapiens, UniProt Q99607 1-663); conditions: protein: recombinant; tags: N-terminal GST; dsDNA, one strand shown
# Procedure, shortened: as §1
# ELK4 = molecular target: T9, ELK4 (Homo sapiens, UniProt P28324-2 1-405); conditions: protein: recombinant; tags: N-terminal GST; dsDNA, one strand shown
# T9 sequence: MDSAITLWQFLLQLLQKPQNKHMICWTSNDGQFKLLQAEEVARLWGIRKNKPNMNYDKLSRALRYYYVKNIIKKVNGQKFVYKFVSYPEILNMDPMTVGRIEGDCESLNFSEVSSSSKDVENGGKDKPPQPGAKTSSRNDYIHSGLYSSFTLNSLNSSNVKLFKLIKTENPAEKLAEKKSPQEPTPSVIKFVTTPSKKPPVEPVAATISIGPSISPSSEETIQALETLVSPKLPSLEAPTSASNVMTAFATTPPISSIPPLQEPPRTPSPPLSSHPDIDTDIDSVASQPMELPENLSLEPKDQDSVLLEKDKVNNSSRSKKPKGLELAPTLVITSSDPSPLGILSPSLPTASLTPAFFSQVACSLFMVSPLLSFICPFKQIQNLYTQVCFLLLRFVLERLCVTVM
# Procedure, shortened: as §1
# ETV2 = molecular target: T10, ETV2 (Homo sapiens, UniProt O00321 1-342); conditions: protein: recombinant; tags: N-terminal GST; dsDNA, one strand shown
# T10 sequence: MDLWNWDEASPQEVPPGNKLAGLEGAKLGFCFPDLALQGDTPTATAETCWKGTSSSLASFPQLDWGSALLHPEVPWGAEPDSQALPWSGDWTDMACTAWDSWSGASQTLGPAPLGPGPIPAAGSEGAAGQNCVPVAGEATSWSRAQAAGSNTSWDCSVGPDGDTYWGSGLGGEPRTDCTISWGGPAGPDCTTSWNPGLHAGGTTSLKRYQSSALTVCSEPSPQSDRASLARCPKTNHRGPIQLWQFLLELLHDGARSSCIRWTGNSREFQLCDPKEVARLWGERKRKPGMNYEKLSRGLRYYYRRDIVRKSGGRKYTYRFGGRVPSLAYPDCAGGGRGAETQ
# Procedure, shortened: as §1
# ELF3 = molecular target: T11, ELF3 (Homo sapiens, UniProt P78545 1-371); conditions: protein: recombinant; tags: N-terminal GST; dsDNA, one strand shown
# T11 sequence: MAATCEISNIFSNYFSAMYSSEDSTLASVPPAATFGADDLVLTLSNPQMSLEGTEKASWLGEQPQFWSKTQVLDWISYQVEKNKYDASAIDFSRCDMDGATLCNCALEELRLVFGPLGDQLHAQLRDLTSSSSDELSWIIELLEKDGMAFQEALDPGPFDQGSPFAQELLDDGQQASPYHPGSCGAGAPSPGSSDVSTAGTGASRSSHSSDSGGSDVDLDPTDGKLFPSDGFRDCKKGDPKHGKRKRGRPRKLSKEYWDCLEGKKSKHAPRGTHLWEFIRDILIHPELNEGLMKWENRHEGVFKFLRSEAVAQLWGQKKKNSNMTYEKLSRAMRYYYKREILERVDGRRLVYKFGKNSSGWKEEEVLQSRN
# Procedure, shortened: as §1
# CRX = CRX (Homo sapiens, UniProt O43186 1-299); conditions: protein: recombinant; tags: N-terminal GST; dsDNA, one strand shown
# Procedure, shortened: as §1
# ETV1 = ETV1 (Homo sapiens, UniProt P50549 1-477); conditions: protein: recombinant; tags: N-terminal GST; dsDNA, one strand shown
# Procedure, shortened: as §1
# CRX, sequence (O43186 whole entry): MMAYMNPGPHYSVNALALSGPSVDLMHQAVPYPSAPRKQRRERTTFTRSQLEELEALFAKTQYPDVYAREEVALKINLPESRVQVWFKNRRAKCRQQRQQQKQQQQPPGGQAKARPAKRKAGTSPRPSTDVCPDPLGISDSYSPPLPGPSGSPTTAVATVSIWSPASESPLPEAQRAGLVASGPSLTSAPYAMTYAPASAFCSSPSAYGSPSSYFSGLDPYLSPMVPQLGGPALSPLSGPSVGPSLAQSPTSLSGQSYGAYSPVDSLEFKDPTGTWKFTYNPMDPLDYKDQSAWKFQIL
# HSF1, sequence (Q00613 whole entry): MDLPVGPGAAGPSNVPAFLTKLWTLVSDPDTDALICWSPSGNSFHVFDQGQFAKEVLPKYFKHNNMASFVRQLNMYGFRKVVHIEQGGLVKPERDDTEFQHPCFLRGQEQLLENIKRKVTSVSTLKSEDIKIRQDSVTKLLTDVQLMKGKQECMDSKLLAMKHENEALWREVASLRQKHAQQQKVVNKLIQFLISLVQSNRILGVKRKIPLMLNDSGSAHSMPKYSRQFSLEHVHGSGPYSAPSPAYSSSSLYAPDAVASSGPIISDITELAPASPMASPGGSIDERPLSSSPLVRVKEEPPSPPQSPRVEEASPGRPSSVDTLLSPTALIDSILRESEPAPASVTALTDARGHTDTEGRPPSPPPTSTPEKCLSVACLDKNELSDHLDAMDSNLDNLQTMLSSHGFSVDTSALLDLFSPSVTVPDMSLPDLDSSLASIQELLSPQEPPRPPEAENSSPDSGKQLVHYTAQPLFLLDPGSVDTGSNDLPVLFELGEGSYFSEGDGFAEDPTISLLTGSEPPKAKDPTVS
# ELF1, sequence (P32519 whole entry): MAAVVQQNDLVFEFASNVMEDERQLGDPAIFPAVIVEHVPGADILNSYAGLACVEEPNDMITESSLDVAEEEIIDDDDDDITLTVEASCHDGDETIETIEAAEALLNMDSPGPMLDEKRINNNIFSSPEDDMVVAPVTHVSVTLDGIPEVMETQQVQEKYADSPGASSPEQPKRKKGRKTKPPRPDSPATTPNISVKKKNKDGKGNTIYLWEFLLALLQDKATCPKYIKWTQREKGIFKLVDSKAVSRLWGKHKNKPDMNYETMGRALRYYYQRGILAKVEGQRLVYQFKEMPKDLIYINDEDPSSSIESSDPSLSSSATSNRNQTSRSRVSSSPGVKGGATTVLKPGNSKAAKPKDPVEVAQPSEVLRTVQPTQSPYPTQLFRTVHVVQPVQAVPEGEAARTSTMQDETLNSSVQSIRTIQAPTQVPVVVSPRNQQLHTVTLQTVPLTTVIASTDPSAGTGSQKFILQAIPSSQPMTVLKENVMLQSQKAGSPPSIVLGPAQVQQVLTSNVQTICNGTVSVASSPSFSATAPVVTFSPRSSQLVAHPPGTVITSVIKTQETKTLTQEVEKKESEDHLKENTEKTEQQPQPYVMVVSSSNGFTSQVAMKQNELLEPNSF
# ELF4, sequence (Q99607 whole entry): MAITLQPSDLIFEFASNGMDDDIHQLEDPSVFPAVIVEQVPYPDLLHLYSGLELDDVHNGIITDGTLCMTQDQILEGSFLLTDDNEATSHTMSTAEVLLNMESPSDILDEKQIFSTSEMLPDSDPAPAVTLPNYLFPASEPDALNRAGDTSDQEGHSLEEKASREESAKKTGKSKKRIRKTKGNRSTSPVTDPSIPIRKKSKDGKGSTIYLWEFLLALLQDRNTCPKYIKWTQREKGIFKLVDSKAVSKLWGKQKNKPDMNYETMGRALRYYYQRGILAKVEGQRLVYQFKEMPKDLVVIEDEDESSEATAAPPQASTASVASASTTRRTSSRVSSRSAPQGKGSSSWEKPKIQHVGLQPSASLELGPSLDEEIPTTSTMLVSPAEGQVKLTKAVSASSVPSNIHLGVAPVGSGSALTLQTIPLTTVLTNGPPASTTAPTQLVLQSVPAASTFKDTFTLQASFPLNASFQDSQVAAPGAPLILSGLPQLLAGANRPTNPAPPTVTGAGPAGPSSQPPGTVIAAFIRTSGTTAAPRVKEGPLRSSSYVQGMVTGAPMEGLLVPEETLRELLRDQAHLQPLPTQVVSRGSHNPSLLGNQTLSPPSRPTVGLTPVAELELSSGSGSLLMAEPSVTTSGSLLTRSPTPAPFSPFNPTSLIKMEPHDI
# ETV5, sequence (P41161 whole entry): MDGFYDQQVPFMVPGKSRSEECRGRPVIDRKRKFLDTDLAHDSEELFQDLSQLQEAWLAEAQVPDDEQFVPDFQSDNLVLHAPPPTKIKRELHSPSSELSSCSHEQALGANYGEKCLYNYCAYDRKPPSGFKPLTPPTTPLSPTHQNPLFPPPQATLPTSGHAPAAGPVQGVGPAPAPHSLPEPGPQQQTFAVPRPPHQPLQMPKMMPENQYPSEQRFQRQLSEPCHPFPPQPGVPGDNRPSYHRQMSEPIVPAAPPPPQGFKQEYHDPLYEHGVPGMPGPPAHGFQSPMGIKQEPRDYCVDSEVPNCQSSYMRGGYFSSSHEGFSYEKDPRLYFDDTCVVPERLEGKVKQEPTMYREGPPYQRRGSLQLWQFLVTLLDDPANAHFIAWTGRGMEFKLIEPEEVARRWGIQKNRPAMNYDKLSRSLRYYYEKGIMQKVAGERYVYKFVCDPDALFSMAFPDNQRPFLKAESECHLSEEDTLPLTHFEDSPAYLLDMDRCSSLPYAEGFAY
# SPIB, sequence (Q01892 whole entry): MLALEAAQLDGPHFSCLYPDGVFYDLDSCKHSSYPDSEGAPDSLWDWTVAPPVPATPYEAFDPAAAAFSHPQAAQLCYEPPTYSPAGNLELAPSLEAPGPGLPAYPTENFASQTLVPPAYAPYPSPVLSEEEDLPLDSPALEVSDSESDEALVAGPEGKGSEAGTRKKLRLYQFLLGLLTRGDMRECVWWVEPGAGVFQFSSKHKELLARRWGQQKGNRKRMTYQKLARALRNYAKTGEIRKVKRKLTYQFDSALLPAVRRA
# ETV1, sequence (P50549 whole entry): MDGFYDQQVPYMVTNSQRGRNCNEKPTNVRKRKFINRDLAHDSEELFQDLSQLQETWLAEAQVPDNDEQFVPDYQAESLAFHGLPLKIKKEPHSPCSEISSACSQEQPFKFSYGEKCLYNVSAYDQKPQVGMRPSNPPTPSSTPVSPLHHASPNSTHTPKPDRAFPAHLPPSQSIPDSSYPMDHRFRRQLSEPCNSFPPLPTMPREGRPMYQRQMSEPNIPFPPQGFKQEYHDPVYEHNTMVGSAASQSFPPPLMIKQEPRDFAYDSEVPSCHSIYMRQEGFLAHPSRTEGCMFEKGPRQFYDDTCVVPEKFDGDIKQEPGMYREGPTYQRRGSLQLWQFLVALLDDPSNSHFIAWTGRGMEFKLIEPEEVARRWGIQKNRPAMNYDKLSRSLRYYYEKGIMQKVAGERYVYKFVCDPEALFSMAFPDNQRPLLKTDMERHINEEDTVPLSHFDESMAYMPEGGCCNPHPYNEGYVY
sequence,measurement,setting,value
GGCTCC,binding signal,FLI1,"1.33 fold enrichment (6-mer frequency, TF over GST control)"
same,binding signal,ELK1,"1.29 fold enrichment (6-mer frequency, TF over GST control)"
same,binding signal,GABPA,"1.44 fold enrichment (6-mer frequency, TF over GST control)"
same,binding signal,ERG,"1.35 fold enrichment (6-mer frequency, TF over GST control)"
same,binding signal,ELF1,"1.3 fold enrichment (6-mer frequency, TF over GST control)"
same,binding signal,EHF,"1.31 fold enrichment (6-mer frequency, TF over GST control)"
same,binding signal,SPI1,"1.22 fold enrichment (6-mer frequency, TF over GST control)"
same,binding signal,SPIB,"1.39 fold enrichment (6-mer frequency, TF over GST control)"
same,binding signal,ELK3,"1.27 fold enrichment (6-mer frequency, TF over GST control)"
same,binding signal,FEV,"1.35 fold enrichment (6-mer frequency, TF over GST control)"
same,binding signal,ETV5,"1.37 fold enrichment (6-mer frequency, TF over GST control)"
same,binding signal,HSF1,"1.13 fold enrichment (6-mer frequency, TF over GST control)"
same,binding signal,SPIC,"1.16 fold enrichment (6-mer frequency, TF over GST control)"
same,binding signal,ELF4,"1.24 fold enrichment (6-mer frequency, TF over GST control)"
same,binding signal,ELK4,"1.29 fold enrichment (6-mer frequency, TF over GST control)"
same,binding signal,ETV2,"1.43 fold enrichment (6-mer frequency, TF over GST control)"
same,binding signal,ELF3,"1.32 fold enrichment (6-mer frequency, TF over GST control)"
same,binding signal,CRX,"1.1 fold enrichment (6-mer frequency, TF over GST control)"
same,binding signal,ETV1,"1.24 fold enrichment (6-mer frequency, TF over GST control)"
